Shown is part of a subset that was picked to be rich in hits.
TbPYK inhibitor – T. brucei pyruvate kinase inhibition; TbPYK enzyme, Kinase-Glo Plus ATP luminescence, 45 min; 410,000 tested, 0.12% active; Q57TT1; Potency, µM (series often up to 76.8 µM), for the others: at the highest dose activity, negative = inhibition, actives largely listed as inhibitors; active = well fitted curve in the direction sought with a large enough effect; an effect the other way counts as inactive or inconclusive; note: potency is the fitted concentration of half-maximal effect; % is set by controls: 0 for no effect and ±100 for the full control effect; nearly all actives have a fitted effect of over 50% in size
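Quantitative HTS: titrated library compounds versus trypanosomal pyruvate kinase in TEA buffer (pH 7.2) containing KCl, MgCl2, BSA and Tween-20. Reactions were initiated with ADP, 130 uM final. Kinase-Glo Plus luminescence was read after 45 min at RT.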
Cycloheximide cs – counter-screen for Shiga toxin inhibitors: cycloheximide protein synthesis inhibition. cell reporter, cycloheximide protein synthesis inhibition counterscreen. max response, %. 300,000 tested, 12% active; in the data active = max response mostly above about 13%, no sharp cut-off; inactive = mostly below about 14%; note: read at 38.3 µM for the half of the compounds with a filed dose; 0% is about no effect
LmPK inh – inhibitors of Leishmania mexicana pyruvate kinase. AID 1721. Q27686. Potency, µM (series often up to 57.5 µM), without a hit: top-dose activity change, negative = inhibition, hits mostly inhibitors. 290,000 tested, 0.37% active. purified LmPK, Kinase-Glo ATP luminescence, 1 h; active = well fitted curve in the direction sought with a large enough effect; an effect the other way counts as inactive or inconclusive; note: potency is the fitted concentration of half-maximal effect; % is set by controls: 0 for no effect and ±100 for the full control effect
Target sequence (Q27686 whole entry, looked up): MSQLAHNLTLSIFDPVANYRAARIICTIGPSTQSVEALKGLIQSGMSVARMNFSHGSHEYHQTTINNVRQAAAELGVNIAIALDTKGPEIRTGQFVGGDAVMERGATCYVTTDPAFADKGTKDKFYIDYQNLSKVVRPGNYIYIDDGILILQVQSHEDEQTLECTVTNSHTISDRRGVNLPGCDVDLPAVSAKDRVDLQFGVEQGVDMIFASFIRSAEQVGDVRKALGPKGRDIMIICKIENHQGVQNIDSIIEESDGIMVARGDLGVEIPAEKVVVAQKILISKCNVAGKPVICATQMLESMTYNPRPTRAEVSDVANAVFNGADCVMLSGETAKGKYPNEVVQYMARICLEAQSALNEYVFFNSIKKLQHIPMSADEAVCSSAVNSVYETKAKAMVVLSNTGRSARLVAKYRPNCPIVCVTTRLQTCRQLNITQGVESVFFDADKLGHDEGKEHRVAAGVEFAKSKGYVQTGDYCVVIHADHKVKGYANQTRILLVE
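ATP generated from ADP (0.1 mM) and PEP (0.5 mM) by 0.1 nM LmPK over 1 h at room temperature (pH 7.2 imidazole buffer) was detected by coupled luciferase luminescence. Values were normalized to uninhibited and no-enzyme wells.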
NS1 function inh – inhibitors of influenza NS1 protein function. Potency, µM (doses to about 46.1 µM), without a hit: at the highest dose activity, positive = more growth. 270,000 tested, 0.4% active. AID 2326; note: potency is the fitted concentration of half-maximal effect; actives are rising curves; nearly all actives have a fitted effect of over 50% in size
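Growth recovery, yeast-based: influenza A NS1 expressed in S. cerevisiae causes slow growth, and suppressors are detected by OD600. The parent strain without NS1 is used as positive control.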
SARS PLpro yeast – SARS-CoV PLP inhibition in yeast. S. cerevisiae expressing SARS-CoV PLpro, growth rescue. Potency, µM (doses to about 32.9 µM), for the others: top-dose activity, positive = growth rescue, most hits filed as activators. 330,000 tested, 0.19% active; note: potency is the fitted concentration of half-maximal effect; 0% is about no effect; nearly all actives have a fitted effect of over 55% in size
Shiga toxin inh – Shiga toxin inhibition; AID 2315; Vero cells, Shiga toxin protein synthesis inhibition reporter; inhibition, % at 38.7 µM; 290,000 tested, 9.2% active; in the data active = inhibition mostly above about 28%, no sharp cut-off; inactive = mostly below about 43%; note: 0% is about no effect
* marks the source's active call; other numbers are inactive results; u = inconclusive; x = no result given. Unless noted, calls come from the whole dose curve.

SMILES | TbPYK inhibitor | Cycloheximide cs | LmPK inh | NS1 function inh | SARS PLpro yeast | Shiga toxin inh
CCCCOc1cccc(NC(=O)CSc2nccn2C)c1 | -4.2% | 8.8* | -7.8% | -2.3% | -1.0% | 37.2
CN(C(=O)CSc1nncn2c1cc1occc12)c1ccccc1 | 0.8% | x | x | x | x | x
CCOc1ccc(/C=C/C2=NNC(=O)CC2)cc1 | -10.8% | 23.4* | u | -2.4% | -1.2% | 53.0*
Cn1cc(C(=O)N/N=C/c2ccc3c(c2)OCO3)c2ccccc21 | -14.3% | 39.8* | 2.7% | -12.8% | -0.9% | 57.9*
N/C(=N\OC(=O)c1ccc(Cl)c(Cl)c1)c1cccnc1 | 5.9% | 26.1* | -7.7% | -68.5% | -5.4% | 40.8
COC(=O)c1ccc(NC(=O)CCc2c(C)nn(-c3ccc(N4CCOCC4)nn3)c2C)cc1 | 1.6% | x | x | x | x | x
Cc1cc(C)n2nc(SCCOc3ccccc3F)nc2n1 | 5.8% | 25.8* | -2.3% | x | 1.4% | 113.9*
Cc1ccc(C(C)C)c(OCCN2C(=O)NC(C)(C)C2=O)c1 | -14.0% | 6.6 | 0.9% | 2.0% | 1.5% | -15.9
Cc1noc(C)c1C(=O)Nc1ccc(F)cc1 | -4.1% | 1.7 | 4.5% | x | 1.2% | -11.8
COc1ccccc1C(=O)Nc1nnc(SCC(=O)NC2CCCC2)s1 | -3.1% | 62.6* | -0.3% | 1.5% | 1.8% | 166.4*
Cc1[nH][nH]c(=O)c1C(c1c(C)[nH][nH]c1=O)c1cn(C)c2ccccc12 | -5.7% | 6.1 | -2.8% | 1.1% | -3.3% | 9.9
COc1ccc(C(=O)Nn2cnc3ccccc3c2=O)cc1[N+](=O)[O-] | -0.6% | 4.7 | 2.3% | 0.0% | 2.3% | 4.2
CN(C)/C=C1\Oc2ccc3ccccc3c2C1=O | -6.3% | 34.0* | -7.6% | x | -0.2% | 116.2*
CCN(C1CCCCC1)S(=O)(=O)c1ccc(S(=O)(=O)NCCc2ccncc2)cc1 | 3.7% | -3.2 | 9.5% | -95.5% | 6.3% | -5.8
Cc1ccc(S(=O)(=O)c2nc(-c3cccs3)oc2N2CCC(C(N)=O)CC2)cc1 | 7.0% | x | x | x | 0.9% | x
COc1ccc(S(=O)(=O)N(C)CC(=O)NCc2cccnc2)cc1 | 3.5% | 10.1 | -1.2% | -9.2% | 4.3% | 74.6*
Cc1cccc(NC(=O)c2cnn3ccccc23)c1C | -0.1% | 50.3* | 1.0% | 3.8% | 0.9% | 77.8*
O=C(NCc1ccccn1)c1nn(-c2ccccc2F)nc1CO | -2.9% | x | x | x | x | x
O=C(NCc1ccc2c(c1)OCO2)c1cc(-c2ccccc2)on1 | -9.1% | 2.2 | -10.9% | 0.2% | 1.7% | 3.8
CCOC(=O)CC1(NC(=O)C2CCC(=O)N(C3CC3)C2)CCCCC1 (centres undefined) | -2.3% | 1.2 | 4.5% | 2.2% | -4.3% | 14.1
Cc1c(Cl)cccc1-c1ccc(/C=N/n2cnnc2)o1 | -8.5% | -3.2 | 8.3% | -79.2% | -15.8% | -15.5
CNC(=O)c1csc(-c2ccc(C)cc2)n1 | -8.8% | 23.8* | -9.6% | -9.2% | -10.3% | 45.2*
N#C/C(=C\c1ccc(N2CCOCC2)o1)C(=O)NCC1CCCO1 (centres undefined) | 0.3% | -4.9 | 6.5% | -7.8% | -1.0% | 24.3
Cc1ccc(C)c(NC(=O)c2nc(Cl)ccc2Cl)c1 | -1.7% | 25.5* | -10.5% | x | 0.4% | 36.0
O=C(O)/C=C1\NC(=O)c2ccccc21 | u | -1.3 | 3.3% | -17.7% | u | -10.0
CNC(=O)/C(C#N)=C/c1ccc(-c2ccc(Cl)cc2)o1 | -6.1% | 27.7* | -1.5% | 2.4% | -1.9% | 76.3*
CC(=O)N1CC(=O)N=C1SCC(=O)Nc1nc(C)c(-c2ccccc2)s1 | 2.1% | 33.1* | -0.1% | x | 0.8% | 36.9*
[N-]=[N+]=NC(c1ccccc1)c1nc2ccccc2[nH]c1=O (centres undefined) | -8.0% | 26.9* | -4.0% | u | 0.2% | 28.3
